± gives the standard deviation of the averaged measurements.
How the values were obtained:
Conditions in all cases: concentration: 10 µM; 24 h
HCC1569 [1] = test: cell number relative to DMSO (% of DMSO); higher = more cells (less growth inhibition / toxicity)
Procedure, shortened: (§1)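 HCC1569 and TDF cells were seeded at 800 per well in 384-well plates in RPMI with 10% FBS and treated with compounds at 10 µM for 24 h at 37 °C, in triplicate. After fixation in 3.7% formaldehyde, cells were stained with a rabbit anti-H1.0 antibody, an AlexaFluor 647 secondary and DAPI, and six fields per well were imaged at ×10. H1.0 nuclear intensity or cell number is given as percent of the plate control, using the median of replicates, with HCC1569 values smoothed for positional effects.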

TDF [2] = test: as above
Procedure, shortened: as §1

TDF [3] = test: H1.0 immunofluorescence intensity relative to DMSO (% of DMSO); higher = stronger H1.0 induction, active = 120 or more
Procedure, shortened: as §1

HCC1569 [4] = test: H1.0 immunofluorescence intensity relative to DMSO (% of DMSO); higher = stronger H1.0 induction, active = 140 or more
Procedure, shortened: as §1
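Throughout, for H1.0 immunofluorescence intensity relative to DMSO: TDF is a line of transformed human dermal fibroblasts of mesenchymal origin.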
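Throughout, for cell number relative to DMSO: TDF denotes transformed human dermal fibroblasts of mesenchymal origin.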

SMILES | cell number (HCC1569 [1]) | cell number (TDF [2]) | H1.0 immunofluorescence intensity (TDF [3]) | H1.0 immunofluorescence intensity (HCC1569 [4])
C[N+]1(C)CCC(OC(=O)C(c2ccccc2)c2ccccc2)CC1.[I-] [4-DAMP methiodide] | 100 | 105 | 98.6 (inactive) | 101 (inactive)
Cn1cnc2c(F)c(Nc3ccc(Br)cc3Cl)c(C(=O)NOCCO)cc21 | 105 | 91.8 | 93.3 (inactive) | 98.8 (inactive)
CCCCCC=CCC(O)C=Cc1cccc(CC(O)CCCCO)n1 (configuration not stated) | 98.7 ± 2 | 108 ± 4.7 | 95.9 (inactive) | 113 (inactive)
C#CCNCc1cc2cc(OCc3ccccc3)ccc2[nH]1 [N-((5-(benzyloxy)-1H-indol-2-yl)methyl)prop-2-yn-1-amine] | 82.8 | 91 | 96 (inactive) | 136 (inactive)
Cl.Cl.O=C(O)COCCN1CCN(C(c2ccccc2)c2ccc(Cl)cc2)CC1 (configuration not stated) [Cetirizine 2HCl] | 98.9 | 102 | 94.3 (inactive) | 104 (inactive)
CN1CCN(CCCCN2C(=O)CN(/N=C/c3ccc(-c4ccc(Cl)cc4)o3)C2=O)CC1.Cl.Cl | 98.2 | 102 | 92.6 (inactive) | 115 (inactive)
C=C1NC2(C(=O)COC(C)=O)C(CC3C4CCC5=CC(=O)C=CC5(C)C4C(O)CC32C)O1 (configuration not stated) | 96.8 | 108 | 86 (inactive) | 101 (inactive)
Nc1[nH]nc2nnc(-c3c(-c4ccccc4)nn4ccccc34)cc12 | 94.2 | 100 | 89.2 (inactive) | 117 (inactive)
Cc1cccc(-c2[nH]c(C(C)(C)C)nc2-c2ccc3c(c2)OCO3)n1.Cl [TGF-b RI Inhibitor III] | 96.3 | 84 | 97.7 (inactive) | 122 (inactive)
Cc1cnc(-c2cc(N3CCN(C(=O)CCS(C)(=O)=O)CC3)ncc2Cl)c(C)c1.Cl | 103 | 103 | 83.9 (inactive) | 104 (inactive)
O=C(O)c1ccc(NC(=O)[C@H](CC2CCCC2)n2cnc(C(F)(F)F)c2)nc1 | 100 | 100 | 96.9 (inactive) | 106 (inactive)
Fc1ccc(-c2c3cccc(C(F)(F)F)c3nn2Cc2ccc(F)cc2Cl)cc1 | 100 | 95.3 | 92.3 (inactive) | 102 (inactive)
CN1C2CCCC1CC(NC(=O)c1nn(C)c3ccccc13)C2 (configuration not stated) [Granisetron] | 93.7 | 93.9 | 104 (inactive) | 102 (inactive)
CC12CCc3occc3C1CCC13CC(CCC12)C(O)(CO)C3 (configuration not stated) [Cafestol] | 103 | 101 | 103 (inactive) | 88.2 (inactive)
O=c1cc(N2CCOCC2)oc2c1ccc1ccccc12 [NU 7026 - 2-(4-Morpholinyl)-4H-naphthol[1,2-b]pyran-4-one] | 96 | 106 | 94 (inactive) | 105 (inactive)
COc1c(O)cc2c(c1O)C1OC(CO)C(O)C(O)C1OC2=O (configuration not stated) [Bergenin] | 99 | 107 | 91.7 (inactive) | 93.5 (inactive)
O=C1CC(c2ccc(O)c(O)c2)Oc2c1ccc(OC1OC(CO)C(O)C(O)C1O)c2O (configuration not stated) [Flavanomarein] | 102 | 98.6 | 94.9 (inactive) | 99.9 (inactive)
O=C1Nc2cc(Br)ccc2C1=C1N=c2ccccc2=C1NO [GSK-3 Inhibitor IX] | 56.3 | 70.1 | 112 (inactive) | 222 (active)
CCCCCC=CCC=CCCCCCCCC(N)=O [Linoleamide] | 99.8 | 94.8 | 99.6 (inactive) | 99.2 (inactive)
CCOC(=O)C1=C(C)NC(C)=C(C(=O)OC)C1c1cccc([N+](=O)[O-])c1 (configuration not stated) [Nitrendipine] | 97.8 ± 5.5 | 101 ± 10 | 101 (inactive) | 122 (inactive)
CC1=C(C)C(=O)C(C(CCCCCC(=O)O)c2ccccc2)=C(C)C1=O (configuration not stated) [Seratrodast] | 107 | 104 | 99.3 (inactive) | 82.5 (inactive)
CCOC(=O)CNC(=O)[C@@H]1CCCN1C(=O)Cc1ccccc1 | 102 | 109 | 97.4 (inactive) | 87.1 (inactive)
Nc1ncnc2c1nc(Br)n2C1OC2COP(=O)([O-])OC2C1O.[Na+] (configuration not stated) [8-Bromo-cAMP sodium] | 104 | 110 | 95.5 (inactive) | 90.3 (inactive)

From the supplement of paper PMC7156485
